Assay outcomes from PubChem.
FBW7 act: activators of human E3 ligase FBW7 | normalized activity (activation), % at 26.1 µM | 0.13% of 650,000 active | AlphaScreen FBW7–phospho-cyclin E peptide binding, activator screen | Q969H0; in the data active = normalized activity above about 1.9%;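 note: purified mutant Fbw7 with reduced substrate affinity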
TEAD-YAP block: TEAD-YAP interaction inhibition; 1.4% of 640,000 active; inhibition, % at 9.12 µM; HEK-TIYL cells, TEAD-Gal4/YAP UAS-luciferase luminescence; in the data active = inhibition above about 32%;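 note: 0% = median of test compound wells and 100% = reference inhibitor wells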
GPR151 ag: activators of human GPR151. Q8TDV0. PathHunter beta-arrestin GPR151 cells, luminescence. activation, % at 11.2 µM. 1% of 650,000 active; in the data active = activation above about 4.9%;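 note: 0% = median of compound wells and 100% = cells with positive control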
MITF primary: human MITF inhibition, primary screen; O75030; AlphaScreen MITF homodimerization, bead proximity signal; inhibition, % at 2.6 µM; 0.91% of 650,000 active; AID 1259374; in the data active = inhibition above about 50%;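 note: 0% = vehicle wells with protein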
Target sequence (O75030 whole entry, looked up): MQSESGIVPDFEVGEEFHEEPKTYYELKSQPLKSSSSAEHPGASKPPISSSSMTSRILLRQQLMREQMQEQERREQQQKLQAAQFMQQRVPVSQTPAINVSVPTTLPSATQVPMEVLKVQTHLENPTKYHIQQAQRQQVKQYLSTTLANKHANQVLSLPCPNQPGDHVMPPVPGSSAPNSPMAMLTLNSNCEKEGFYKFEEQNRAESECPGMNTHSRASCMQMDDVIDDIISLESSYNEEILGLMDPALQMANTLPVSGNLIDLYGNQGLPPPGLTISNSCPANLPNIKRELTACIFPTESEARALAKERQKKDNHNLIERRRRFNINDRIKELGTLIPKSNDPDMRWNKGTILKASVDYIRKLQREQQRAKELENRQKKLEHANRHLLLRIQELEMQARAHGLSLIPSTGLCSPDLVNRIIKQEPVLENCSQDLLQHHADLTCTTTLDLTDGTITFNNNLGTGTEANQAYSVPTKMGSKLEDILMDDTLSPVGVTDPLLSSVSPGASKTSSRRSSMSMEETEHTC
Starred values were filed as active, the others as inactive. Sampled rows, rich in hits. Any-hit rate of the full collection: about 3.4%.

How did COc1ccc(OC)c(Nc2cc(C)nc3ccccc23)c1 do in these assays?
FBW7 act: 0; TEAD-YAP block: 37*; GPR151 ag: 0; MITF primary: -3

How did Cc1ccc2c(c1)C1C=CCC1C(C(=O)O)N2 (centres undefined) do in these assays?
FBW7 act: -2; TEAD-YAP block: -6; GPR151 ag: 0; MITF primary: 70*

What do the screens show for `CC1(C)CC2CC(C)(CN2c2ccc(C(=O)O)cc2[N+](=O)[O-])C1` (centres undefined)?
FBW7 act: 0; TEAD-YAP block: 35*; GPR151 ag: -1; MITF primary: 6

Results for N#Cc1cc([N+](=O)[O-])ccc1Sc1nnnn1-c1ccccc1 ?
FBW7 act: 0; TEAD-YAP block: 46*; GPR151 ag: 1; MITF primary: 6

What do the screens show for `CCCc1cc(=O)[nH]c2nnc(SCC(=O)Nc3ccc(C(=O)OCC)cc3)n12`?
FBW7 act: 0; TEAD-YAP block: 4; GPR151 ag: -1; MITF primary: 1

What do the screens show for `Cc1cc(C(=O)N/N=C/c2cc(N=Nc3ccccc3)ccc2O)n[nH]1`?
FBW7 act: 0; TEAD-YAP block: 62*; GPR151 ag: 0; MITF primary: 28

Results for CCc1ccc(C2=CC(c3cc(OC)c(OC)c(OC)c3)n3ncnc3N2)cc1 (centres undefined) ?
FBW7 act: 0; TEAD-YAP block: 65*; GPR151 ag: -1; MITF primary: 8

How did CC(=O)c1ccc(Nc2nccc(-c3cccc(NS(C)(=O)=O)c3)n2)cc1 do in these assays?
FBW7 act: 1; TEAD-YAP block: 82*; GPR151 ag: -1; MITF primary: 7

How did O=C(Cn1nnc2c(cnn2-c2ccc(F)cc2)c1=O)N1CCOCC1 do in these assays?
FBW7 act: 0; TEAD-YAP block: 3; GPR151 ag: 0; MITF primary: -1

How did COc1ccc(/C=C2\C=C(c3ccccc3)N(c3ccc(C)cc3C)C2=O)cc1 do in these assays?
FBW7 act: 1; TEAD-YAP block: 45*; GPR151 ag: 0; MITF primary: 27

How did Oc1ccccc1C1CC(c2ccc(Cl)cc2)=NC(c2ccc(F)cc2)N1 (centres undefined) do in these assays?
FBW7 act: 0; TEAD-YAP block: -48; GPR151 ag: -1; MITF primary: -9

How did O=C(N/N=C/c1ccc(O)c(O)c1O)c1sc2ccccc2c1Cl do in these assays?
FBW7 act: -1; TEAD-YAP block: -1; GPR151 ag: -1; MITF primary: 61*

How did CCOc1cc(Cl)c(/C=C2/NC(=O)NC2=O)cc1OCC do in these assays?
FBW7 act: 0; TEAD-YAP block: -11; GPR151 ag: -1; MITF primary: 4

How did CCN(CC)S(=O)(=O)c1ccc(-c2csc(=Nc3ccc(F)cc3)n2CCCO)cc1 do in these assays?
FBW7 act: 0; TEAD-YAP block: 39*; GPR151 ag: 1; MITF primary: 24

Results for Cc1ccc(C(=O)N/N=C\c2cccc(OC(=O)c3ccco3)c2)cn1 ?
FBW7 act: 2.2*; TEAD-YAP block: 1; GPR151 ag: 2; MITF primary: -9

How did O=C(Nc1ccc(Cl)c(Cl)c1)c1ccc(F)c(S(=O)(=O)N2CCCc3ccccc32)c1 do in these assays?
FBW7 act: 0; TEAD-YAP block: 49*; GPR151 ag: -1; MITF primary: -8

How did CCOC(=O)N1CCN(Cc2cccc3ccccc23)CC1 do in these assays?
FBW7 act: 1; TEAD-YAP block: 0; GPR151 ag: 0; MITF primary: -21

Results for O=C(Nc1ccc(Br)cc1)c1cnn2ccccc12 ?
FBW7 act: 0; TEAD-YAP block: 32*; GPR151 ag: -3; MITF primary: 6

How did COc1cccc(-n2c(C)cn3c4c(=O)n(Cc5cccc(C)c5)c(=O)n(C)c4nc23)c1 do in these assays?
FBW7 act: 0; TEAD-YAP block: 3; GPR151 ag: 4; MITF primary: -15

What do the screens show for `COc1ccc(CCNc2nc(SCC(=O)N3CCN(c4ccccc4)CC3)nc3ccccc23)cc1OC`?
FBW7 act: 1; TEAD-YAP block: 36*; GPR151 ag: 1; MITF primary: 10

Results for CC(C)Cn1c(-c2cccs2)nc2c(c(=O)c3ccccc3n2C)c1=O ?
FBW7 act: 0; TEAD-YAP block: -8; GPR151 ag: -1; MITF primary: 4

Results for CCCOc1ccc(NC(=O)CC2C(=O)N(c3ccc(Cl)cc3)C(=S)N2Cc2cccnc2)cc1 (centres undefined) ?
FBW7 act: 0; TEAD-YAP block: -3; GPR151 ag: 0; MITF primary: 10

Results for Cc1c(C(=O)Nc2ccccc2C(F)(F)F)sc2nc(SCC(=O)c3ccccc3)n(CCc3ccccc3)c(=O)c12 ?
FBW7 act: 1; TEAD-YAP block: 0; GPR151 ag: -1; MITF primary: 8

How did Cc1nc2ccccc2c(=O)n1NCc1ccco1 do in these assays?
FBW7 act: 0; TEAD-YAP block: -4; GPR151 ag: -1; MITF primary: -1

Results for Cc1ccc(OCC(=O)Nc2cccc(C(=O)O)c2)c(Br)c1 ?
FBW7 act: 0; TEAD-YAP block: 98*; GPR151 ag: -10; MITF primary: 14

Results for COc1ccc(NC(=O)CSc2nc3[nH]ncc3c(=O)n2-c2ccccc2C)c(OC)c1 ?
FBW7 act: 0; TEAD-YAP block: 4; GPR151 ag: 0; MITF primary: 2

What do the screens show for `Cc1ccc(-c2noc(C3CCCN(C(=O)c4ccccc4)C3)n2)cc1` (centres undefined)?
FBW7 act: 0; TEAD-YAP block: -11; GPR151 ag: 2; MITF primary: 15

What do the screens show for `O=C(Nc1ccc(S(=O)(=O)N2CCCCC2)cc1)c1ccc(CN2CCc3ccccc3C2)cc1`?
FBW7 act: 1; TEAD-YAP block: 65*; GPR151 ag: 1; MITF primary: 17

What do the screens show for `O=C(NCc1ccccc1)c1noc2c1COc1ccccc1-2`?
FBW7 act: 0; TEAD-YAP block: -8; GPR151 ag: 1; MITF primary: -4

How did COCCNc1ccnc2c(-c3ccccc3Cl)cnn12 do in these assays?
FBW7 act: 0; TEAD-YAP block: 58*; GPR151 ag: 1; MITF primary: 0

How did Cc1nc2c(C(=O)N3CCCC3)c[nH]n2c(=O)c1Cc1ccc(Cl)cc1 do in these assays?
FBW7 act: 1.9*; TEAD-YAP block: 8; GPR151 ag: 0; MITF primary: 15

Results for Cc1cc(C(=O)COC(=O)c2ccc(O)cc2O)c(C)n1-c1ccccc1 ?
FBW7 act: 0; TEAD-YAP block: 64*; GPR151 ag: -1; MITF primary: 9

Results for CSCCC(NC(=O)COc1ccccc1)C(=O)OCC(=O)Nc1ccccc1C#N (centres undefined) ?
FBW7 act: 0; TEAD-YAP block: 1; GPR151 ag: 2; MITF primary: 4

What do the screens show for `CCc1ccc(CN2CCc3nnc(CCNC(=O)c4cccnc4)n3CC2)o1`?
FBW7 act: 0; TEAD-YAP block: -6; GPR151 ag: 1; MITF primary: -13

Results for CC(C)C(=O)N1CCC[C@@H](Cn2nc(-c3cccs3)ccc2=O)C1 ?
FBW7 act: 0; TEAD-YAP block: 69*; GPR151 ag: 1; MITF primary: -4

What do the screens show for `COc1ccc(C(=O)n2c(=S)nc3ccccn32)cc1`?
FBW7 act: 0; TEAD-YAP block: 74*; GPR151 ag: -1; MITF primary: 9

Results for CCOC(=O)c1nc(-c2ccccc2)oc1C(F)(F)F ?
FBW7 act: 0; TEAD-YAP block: 2; GPR151 ag: 0; MITF primary: 10
